In PubChem BioAssay (NCATS):
Results filed as inconclusive are left out. Active and inactive are the calls of the source. Unless noted, the call rests on the fitted dose curve; in most records, active means well fitted curve in the direction sought with a large enough effect; inconclusive means small, poorly fitted or top-dose-only effect, or another doubt; inactive means no such curve, though single readings can be large; an effect the other way counts as inactive or inconclusive.

What was measured:
[1] = molecular target: Glucocorticoid receptor (Homo sapiens) (UniProt P04150); assay: qHTS assay for small molecule agonists of glucocorticoid receptor signaling (AID 588532; active means well fitted curve in the direction sought with a large enough effect in the signal ratio, with a control signal flat; the % refers to the signal ratio;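 further: 100% = dexamethasone at 0.1 µM and 0% = DMSO only wells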); settings: HeLa MMTV-bla, beta-lactamase ratio, agonist, 18 h; activation: stronger effect = higher value, percent of dexamethasone control, DMSO zero
Sequence of Glucocorticoid receptor (Homo sapiens) (P04150 whole entry, looked up): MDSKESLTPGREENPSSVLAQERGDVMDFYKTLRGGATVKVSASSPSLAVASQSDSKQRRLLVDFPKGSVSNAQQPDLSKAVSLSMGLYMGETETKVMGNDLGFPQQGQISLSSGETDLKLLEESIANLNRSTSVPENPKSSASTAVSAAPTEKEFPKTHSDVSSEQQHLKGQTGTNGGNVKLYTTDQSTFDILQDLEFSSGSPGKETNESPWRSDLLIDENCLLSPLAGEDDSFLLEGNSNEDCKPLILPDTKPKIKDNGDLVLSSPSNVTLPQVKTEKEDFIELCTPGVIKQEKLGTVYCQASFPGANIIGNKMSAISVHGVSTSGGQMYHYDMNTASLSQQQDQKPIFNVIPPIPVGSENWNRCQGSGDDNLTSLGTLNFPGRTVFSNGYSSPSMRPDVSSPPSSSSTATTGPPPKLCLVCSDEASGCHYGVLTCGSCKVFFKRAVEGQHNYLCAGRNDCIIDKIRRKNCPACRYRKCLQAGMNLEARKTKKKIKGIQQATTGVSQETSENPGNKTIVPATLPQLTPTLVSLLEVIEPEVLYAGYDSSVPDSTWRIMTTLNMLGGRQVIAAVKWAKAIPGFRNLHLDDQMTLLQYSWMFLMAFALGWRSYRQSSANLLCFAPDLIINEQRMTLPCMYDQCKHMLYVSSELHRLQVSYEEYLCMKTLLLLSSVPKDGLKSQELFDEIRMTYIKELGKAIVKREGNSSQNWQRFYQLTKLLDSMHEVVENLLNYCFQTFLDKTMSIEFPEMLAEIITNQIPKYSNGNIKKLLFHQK
Summary of the method: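 MMTV-bla HeLa, beta-lactamase reporter; medium with 1% charcoal/dextran-stripped FBS; cpds up to 92 uM, 18 h, 37 C; CCF4 readout 460/530 nm; Hill fit → EC50, efficacy vs 0.1 uM dexamethasone = 100%.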

[2] = molecular target: Glucocorticoid receptor (Homo sapiens) (UniProt P04150); assay: qHTS assay for small molecule antagonists of glucocorticoid receptor signaling (AID 588533; active means well fitted inhibition curve with a large enough effect in the signal ratio, with a control signal flat, not every such curve was filed as active; the % refers to the signal ratio;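 further: cells stimulated with 2 nM dexamethasone as agonist; on the % scale 0 is the no-effect control and ±100 the full control effect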)
Summary of the method: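 Antagonist-mode qHTS: compound titrations added to GRE-bla HeLa cells, then dexamethasone 2 nM final; 18 h, 37 C. CCF4 FRET fluorescence normalized to dexamethasone and DMSO; IC50 from Hill fit.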

[3] = molecular target: Peroxisome proliferator-activated receptor delta (Homo sapiens) (UniProt Q03181); assay: qHTS assay for small molecule agonists of peroxisome proliferator-activated receptor delta signaling (AID 588534; calls by dose curve;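 further: 0% = DMSO basal wells and 100% = positive control agonist at 10 µM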)
Sequence of Peroxisome proliferator-activated receptor delta (Homo sapiens) (Q03181 whole entry, looked up): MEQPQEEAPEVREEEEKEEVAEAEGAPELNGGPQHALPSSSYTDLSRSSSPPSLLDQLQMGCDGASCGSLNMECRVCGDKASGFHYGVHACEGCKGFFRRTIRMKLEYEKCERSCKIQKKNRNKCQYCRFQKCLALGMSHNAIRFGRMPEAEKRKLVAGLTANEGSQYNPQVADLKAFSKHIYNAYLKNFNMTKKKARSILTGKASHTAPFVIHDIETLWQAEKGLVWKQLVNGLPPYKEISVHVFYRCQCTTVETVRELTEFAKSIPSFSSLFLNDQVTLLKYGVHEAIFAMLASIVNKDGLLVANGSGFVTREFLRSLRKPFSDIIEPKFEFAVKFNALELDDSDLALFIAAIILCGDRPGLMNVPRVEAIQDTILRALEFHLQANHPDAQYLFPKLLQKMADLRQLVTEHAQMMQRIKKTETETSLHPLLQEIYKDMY
Summary of the method: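 Cell-based beta-lactamase reporter assay run in agonist mode: cells seeded and incubated 5 hrs at 37 C, compounds added and incubated 18 hrs at 37 C. CCF4 dye fluorescence read after 2 hrs at RT; EC50 and efficacy from Hill fits.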

[4] = molecular target: Vitamin D3 receptor (Homo sapiens) (UniProt P11473); assay: qHTS assay for small molecule antagonists of vitamin D receptor signaling (AID 588541; calls by dose curve;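 further: receptor activated by calcitriol during compound treatment; series mostly up to about 77 µM; on the % scale 0 is the no-effect control and ±100 the full control effect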)
Sequence of Vitamin D3 receptor (Homo sapiens) (P11473 whole entry, looked up): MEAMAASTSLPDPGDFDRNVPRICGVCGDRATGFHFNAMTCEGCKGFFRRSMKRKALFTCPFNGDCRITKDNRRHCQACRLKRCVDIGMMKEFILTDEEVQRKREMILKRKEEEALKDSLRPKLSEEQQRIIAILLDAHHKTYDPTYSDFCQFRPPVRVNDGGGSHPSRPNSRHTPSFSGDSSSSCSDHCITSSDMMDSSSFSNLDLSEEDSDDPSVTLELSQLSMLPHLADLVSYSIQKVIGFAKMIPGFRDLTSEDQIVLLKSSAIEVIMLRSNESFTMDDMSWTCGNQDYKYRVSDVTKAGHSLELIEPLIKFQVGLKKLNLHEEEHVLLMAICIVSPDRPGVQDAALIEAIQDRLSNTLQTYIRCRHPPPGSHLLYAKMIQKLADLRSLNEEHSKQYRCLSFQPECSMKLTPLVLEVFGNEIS
Summary of the method: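 VDR-UAS-bla HEK293T cells (2000/well, 2% charcoal-stripped FBS) were treated with titrated compounds plus 1-alpha,25-dihydroxyvitamin D3 (50 nM or 3 nM final) for 16 h at 37 C. CCF4 beta-lactamase fluorescence was read; Hill fits gave IC50.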

[5] = molecular target: Vitamin D3 receptor (Homo sapiens) (UniProt P11473); assay: qHTS assay for small molecule agonists of vitamin D receptor signaling (AID 588543; calls by dose curve;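 further: 0% = DMSO basal and 100% = reference agonist control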)
Summary of the method: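 qHTS in agonist mode: compound titrations stimulate a VDR-driven β-lactamase reporter in HEK293T cells over 16 h at 37 °C. Response normalized to 50 nM 1α,25-dihydroxyvitamin D3 = 100%, DMSO = 0%; Hill fitting gives EC50 and maximal response.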

[6] = molecular target: Retinoic acid receptor RXR-alpha (Homo sapiens) (UniProt P19793); assay: qHTS assay for small molecule agonists of retinoid X receptor alpha signaling (AID 588544; calls by dose curve; further: potency means the concentration at half of the fitted maximal effect;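 on activation: 0% = DMSO basal wells and 100% = reference agonist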)
Sequence of Retinoic acid receptor RXR-alpha (Homo sapiens) (P19793 whole entry, looked up): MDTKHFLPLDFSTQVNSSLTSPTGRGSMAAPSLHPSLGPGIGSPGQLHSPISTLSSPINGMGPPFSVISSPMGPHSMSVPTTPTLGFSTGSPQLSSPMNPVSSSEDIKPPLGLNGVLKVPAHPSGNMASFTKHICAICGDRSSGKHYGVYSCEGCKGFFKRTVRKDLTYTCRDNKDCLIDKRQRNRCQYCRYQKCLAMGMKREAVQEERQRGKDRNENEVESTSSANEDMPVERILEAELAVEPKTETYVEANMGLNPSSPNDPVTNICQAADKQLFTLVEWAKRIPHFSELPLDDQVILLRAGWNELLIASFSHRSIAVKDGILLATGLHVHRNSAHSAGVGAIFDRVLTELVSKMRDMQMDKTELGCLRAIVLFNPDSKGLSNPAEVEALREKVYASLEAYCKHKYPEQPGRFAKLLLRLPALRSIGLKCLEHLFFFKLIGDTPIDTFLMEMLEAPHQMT

[7] = molecular target: Thyroid hormone receptor beta (Homo sapiens) (UniProt P10828); assay: qHTS assay for small molecule agonists of thyroid hormone receptor beta signaling (AID 588545; calls by dose curve)
Sequence of Thyroid hormone receptor beta (Homo sapiens) (P10828 whole entry, looked up): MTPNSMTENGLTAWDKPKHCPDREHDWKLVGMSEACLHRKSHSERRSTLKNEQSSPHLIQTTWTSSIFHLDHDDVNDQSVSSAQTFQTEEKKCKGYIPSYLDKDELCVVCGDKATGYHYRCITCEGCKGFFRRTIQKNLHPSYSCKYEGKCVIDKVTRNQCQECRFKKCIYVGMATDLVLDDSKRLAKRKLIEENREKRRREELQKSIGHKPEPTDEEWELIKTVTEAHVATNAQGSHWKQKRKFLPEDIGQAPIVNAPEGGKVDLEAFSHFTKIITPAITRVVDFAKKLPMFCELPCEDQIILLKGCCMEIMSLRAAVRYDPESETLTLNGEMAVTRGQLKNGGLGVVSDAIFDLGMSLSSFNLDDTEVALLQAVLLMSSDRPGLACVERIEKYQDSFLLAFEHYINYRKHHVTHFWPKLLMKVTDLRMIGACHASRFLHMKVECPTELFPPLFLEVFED
Summary of the method: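 Agonist-mode beta-lactamase reporter assay, HEK 293 cells, 2% charcoal/dextran FBS; cells plated 4 hrs, compound 18 hrs at 37 C, CCF4 2 hrs RT. Normalized to 10 nM T3 (100%) and DMSO (0%); Hill fit gives EC50, efficacy.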

[8] = qHTS assay for small molecule antagonists of retinoid X receptor alpha signaling (AID 588546; active means well fitted inhibition curve with a large enough effect in the signal ratio, with a control signal flat, not every such curve was filed as active; the % refers to the signal ratio;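 further: cells stimulated with 9-cis-retinoic acid as agonist; on the % scale 0 is the no-effect control and ±100 the full control effect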); settings: HEK293T RXRa-UAS-bla, beta-lactamase ratio, antagonist mode; measured here: W530 green channel, cytotoxicity proxy
Summary of the method: (§1)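 Beta-lactamase reporter inhibition, read as CCF4 fluorescence ratio (ex 405, em 460/530 nm) after 2 h at RT. HEK293T UAS-bla cells, 2500/well, were stimulated with 9-cis-RA at 500 or 100 nM final alongside test compound for 18 h at 37 C.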

[9] = molecular target: Retinoic acid receptor RXR-alpha (Homo sapiens) (UniProt P19793); assay: as above; settings: HEK293T RXRa-UAS-bla, beta-lactamase ratio, antagonist mode
Summary of the method: as §1

[10] = molecular target: Thyroid hormone receptor beta (Homo sapiens) (UniProt P10828); assay: qHTS assay for small molecule antagonists of thyroid hormone receptor beta signaling (AID 588547; active means well fitted inhibition curve with a large enough effect in the signal ratio, with a control signal flat, not every such curve was filed as active; the % refers to the signal ratio;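 further: cells stimulated with 0.4 nM T3 agonist during compound exposure; series mostly up to about 77 µM; on the % scale 0 is the no-effect control and ±100 the full control effect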); settings: TR-UAS-bla HEK293, beta-lactamase ratio, antagonist mode, 18 h
Summary of the method: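 TR-UAS-bla GripTite HEK293 cells in 2% charcoal/dextran FBS medium were preincubated 4 h at 37 C, given compound (0.59 nM to 92 uM) plus 0.4 nM T3 (final) for 18 h, then CCF4 for 2 h at RT; Hill fit gave IC50.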

[11] = qHTS assay for small molecule activators of the p53 signaling pathway (AID 651743; active means well fitted activation curve with a large enough effect in the signal ratio, not every such curve was filed as active; the % refers to the signal ratio; further: series mostly up to about 92 µM; % of control where 0% means no effect); settings: HCT-116 p53RE-bla, beta-lactamase FRET ratio, 16 h; activation: stronger effect = higher value
Summary of the method: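 p53RE-bla HCT-116 cells with a stably integrated beta-lactamase reporter under p53 response elements were plated, rested 5 hours at 37 C/5% CO2, then exposed to compounds in DMSO for 16 hours at 37 C. LiveBLAzer B/G FRET substrate was read after 2 hours at room temperature.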

[12] = qHTS assay for small molecule activators of the nuclear factor-kappa B (NF-kB) signaling pathway (AID 651749; active means well fitted activation curve with a large enough effect in the signal ratio; the % refers to the signal ratio; further: series mostly up to about 77 µM; % of control where 0% means no effect); settings: NF-kB-bla ME-180 cells, beta-lactamase FRET ratio, 16 h; activation: stronger effect = higher value
Summary of the method: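 ME-180 cells stably carrying a beta-lactamase reporter under an NF-kB response element were exposed to compound or DMSO vehicle for 16 hr at 37C, 5% CO2. Pathway activation was read by FRET, since reporter expression disrupts FRET.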

[13] = qHTS assay for environmental chemicals that activate the Aryl hydrocarbon Receptor (AhR) signaling pathway (AID 651777); settings: 1A2-DRE human hepatoma cells, luciferase, 24 h; activation: stronger effect = higher value; further: % of control where 0% means no effect; nearly all actives have a fitted effect of over 15% in size
Summary of the method: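 Concentration–response screening used 1,200 1A2-DRE cells per well, 24 hr compound exposure (37 C, 5% CO2), and One-Glo luminescence as the AhR-driven CYP1A2 reporter signal.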

[14] = molecular target: Peroxisome proliferator-activated receptor alpha (Homo sapiens) (UniProt Q07869); assay: qHTS assay for small molecule agonists of the peroxisome proliferator-activated receptor alpha (PPARalpha) signaling pathway (AID 651778); settings: PathHunter PPARalpha complementation, chemiluminescence, 6 h; max response: stronger effect = higher value; further: potency means the concentration at half of the fitted maximal effect; on max response: % of control where 0% means no effect
Sequence of Peroxisome proliferator-activated receptor alpha (Homo sapiens) (Q07869 whole entry, looked up): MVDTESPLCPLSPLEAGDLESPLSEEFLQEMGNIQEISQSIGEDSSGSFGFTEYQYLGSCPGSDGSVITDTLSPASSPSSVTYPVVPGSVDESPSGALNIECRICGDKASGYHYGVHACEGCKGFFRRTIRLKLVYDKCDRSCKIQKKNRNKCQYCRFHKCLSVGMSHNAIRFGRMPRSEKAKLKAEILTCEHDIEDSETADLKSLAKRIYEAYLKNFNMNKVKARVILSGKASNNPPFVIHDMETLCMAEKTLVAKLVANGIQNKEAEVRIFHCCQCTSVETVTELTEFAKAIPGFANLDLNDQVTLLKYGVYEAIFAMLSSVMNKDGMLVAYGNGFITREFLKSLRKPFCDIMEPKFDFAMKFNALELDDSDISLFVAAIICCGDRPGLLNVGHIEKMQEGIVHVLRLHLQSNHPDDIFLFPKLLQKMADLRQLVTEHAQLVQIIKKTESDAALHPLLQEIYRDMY
Summary of the method: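 Cells plated at 2,000/well and held overnight at 37 C, 5% CO2, then compound added by pin tool for 6 hr; after PathHunter detection reagent and 60 min at room temperature, chemiluminescence from enzyme complementation was read.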

[15] = qHTS assay for small molecule agonists of the antioxidant response element (ARE) signaling pathway measured by Nrf2-dependant transcriptional activity (AID 720636; active means well fitted curve in the direction sought with a large enough effect in the repeat runs; an effect the other way counts as inactive or inconclusive;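 further: HepG2 cells with an ARE-driven luciferase reporter; % of control where 0% means no effect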)
Summary of the method: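 Attachment 6 hr at 37 C, then compound versus DMSO vehicle for 16 hr in ARE-luc HepG2 cells (1% dialyzed FBS); luminescence recorded 30 min after ONE-Glo addition at room temperature.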

[16] = qHTS assay for small molecule agonists of the antioxidant response element (ARE) signaling pathway measured by Nrf2-dependant transcriptional activity - cell viability counter screen (AID 720653; active means well fitted curve in the direction sought with a large enough effect in the repeat runs; an effect the other way counts as inactive or inconclusive; further: on the % scale 0 is the no-effect control and ±100 the full control effect); settings: ARE-bla HepG2 viability, CellTiter-Glo ATP luminescence, 16 h; max response: stronger effect = lower value
Summary of the method: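 ARE-bla HepG2 cells (2,000/well) rested 5 hrs at 37C/5% CO2, then exposed to compounds in DMSO for 16 hrs. Viability was read in the same wells as intracellular ATP by luminescence, 30 min at room temperature after reagent addition.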

[17] = qHTS assay for cell viability of HEK293 cells (AID 743288); settings: ATP luminescence (CellTiter-Glo), 18 h; max response: stronger effect = lower value; further: on the % scale 0 is the no-effect control and ±100 the full control effect; nearly all actives have a fitted effect of over 50% in size
Summary of the method: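 The Tox21 protocol used parental HEK293 cells treated for 18 h at 37 C with compounds delivered by pintool; ATP-coupled luminescence after 30 min at room temperature gave viability.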

[18] = qHTS assay for cell viability of the p53RE-bla HCT-116 cell line (AID 743292); further: on the % scale 0 is the no-effect control and ±100 the full control effect; nearly all actives have a fitted effect of over 55% in size
Summary of the method: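 Compound-exposed HCT-116 (p53RE-bla) cells, 4,000 per well, were kept 16 h at 37 C following a 5 h preincubation. Cell number was estimated from total ATP by CellTiter-Glo luminescence read after 30 min at room temperature.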

[19] = qHTS assay for small molecule antagonists of peroxisome proliferator-activated receptor delta signaling (AID 588535); settings: HEK293T PPARd-UAS-bla, beta-lactamase FRET ratio, 18 h; 460 nm channel;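 further: cells co-treated with a PPAR-delta agonist as stimulator during compound exposure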
Summary of the method: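 GeneBLAzer PPAR-delta-UAS-bla HEK293T cells in medium with 2% charcoal/dextran FBS were preincubated 5 hrs at 37 C, then given compounds, incubated 18 hrs at 37 C, and read by CCF4 beta-lactamase fluorescence; IC50 from Hill fits.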

[20] = molecular target: Nuclear receptor subfamily 1 group I member 2 (Rattus norvegicus) (UniProt Q9R1A7); assay: qHTS assay for small molecule activators of the rat pregnane X receptor (rPXR) signaling pathway (AID 651751; call rule not given here; further: 0% is about no effect); settings: rPXR reporter cells, luciferase (One-Glo), 24 h
Sequence of Nuclear receptor subfamily 1 group I member 2 (Rattus norvegicus) (Q9R1A7 whole entry, looked up): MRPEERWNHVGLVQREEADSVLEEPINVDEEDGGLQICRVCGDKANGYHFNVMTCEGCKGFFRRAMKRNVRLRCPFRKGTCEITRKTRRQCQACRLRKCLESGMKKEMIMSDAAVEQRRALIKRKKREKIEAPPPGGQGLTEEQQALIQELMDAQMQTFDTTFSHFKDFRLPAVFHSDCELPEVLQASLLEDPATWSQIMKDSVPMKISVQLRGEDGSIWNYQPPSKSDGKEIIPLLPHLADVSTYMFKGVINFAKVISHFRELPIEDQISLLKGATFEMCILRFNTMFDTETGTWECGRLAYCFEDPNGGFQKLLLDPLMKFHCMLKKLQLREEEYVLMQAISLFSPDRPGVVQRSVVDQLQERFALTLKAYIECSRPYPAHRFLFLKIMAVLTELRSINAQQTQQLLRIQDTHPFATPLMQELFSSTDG

FC(F)C(F)(F)OCC(Cn1cncn1)c1ccc(Cl)cc1Cl (centres undefined)
inactive: activation [1] 3.91% | Potency [2] | outcome [3] | Potency [4] | outcome [5] | Potency [6] | Potency [7] | max response [9] 4.82% | activity change % (negative = inhibition) [10] -17.9% | activation [11] 0.478% | activation [12] 0.464% | activation [13] 2.65% | max response [14] -0.725% | Potency [15] | max response [16] 4.71% | max response [17] -9.21% | Potency [18]
-6.39%: max response [8]

C[C@H]1[C@H](c2ccc(Cl)cc2)SC(=O)N1C(=O)NC1CCCCC1
inactive: activation [1] -1.81% | Potency [2] | Potency [4] | outcome [5] | Potency [7] | activation [11] 4.32% | activation [13] 6.81% | max response [14] -4.71% | Potency [15] | max response [16] -8.81% | max response [17] -26% | Potency [18]

COC(C)(C)CCC[C@H](C)C/C=C/C(C)=C/C(=O)OC(C)C
-16.5%: max response [8]
inactive: Potency [6] | Potency [7] | max response [9] 6.26% | activity change % (negative = inhibition) [10] -10.3% | activation [11] -4.16% | activation [12] 0.706% | activation [13] -0.0877% | max response [14] 0.0369% | Potency [15] | max response [16] -6.46% | max response [17] -5.99% | Potency [18]

CC(Oc1cccc(Cl)c1)C(=O)O (centres undefined)
47.7%: max response [19]
-2.12%: max response [8]
inactive: activation [1] -9.84% | Potency [2] | Potency [4] | Potency [6] | Potency [7] | max response [9] -12.8% | activity change % (negative = inhibition) [10] 10.2% | activation [11] 0.409% | activation [13] -0.19% | max response [14] -0.485% | Potency [15] | max response [16] -0.643% | max response [17] -4.52% | Potency [18] | max response [20] -1.92%

Brc1ccc(Br)cc1
-5.87%: max response [8]
-47.9%: max response [19]
inactive: activation [1] 1.41% | Potency [2] | outcome [3] | Potency [4] | outcome [5] | Potency [6] | Potency [7] | max response [9] 9.56% | activation [11] -8.84% | activation [13] -0.254% | max response [14] -1.4% | Potency [15] | max response [16] -4.46% | max response [17] -8.04% | Potency [18] | max response [20] -2.46%

O=[N+]([O-])c1ccc2ccc3cccc4ccc1c2c34
inactive: activation [1] -22% | outcome [5] | Potency [6] | Potency [7] | activity change % (negative = inhibition) [10] -20.5% | activation [13] 2.13% | max response [14] -0.269% | max response [16] -9.82% | max response [17] -25% | Potency [18] | max response [20] 3%

O=CNC(N1CCN(C(NC=O)C(Cl)(Cl)Cl)CC1)C(Cl)(Cl)Cl (centres undefined)
26.2%: max response [19]
inactive: activation [1] -2.65% | Potency [2] | outcome [3] | Potency [4] | outcome [5] | Potency [6] | Potency [7] | activity change % (negative = inhibition) [10] -18.1% | activation [12] -2.29% | activation [13] 0.502% | max response [14] -1.75% | Potency [15] | max response [16] -22.2% | max response [17] -20.2%

N#Cc1cc(Br)c(O)c(Br)c1
-9.47%: max response [8]
active: Potency [6] 15.8 µM | Potency [14] 25.1 µM
inactive: activation [1] 4.63% | Potency [2] | outcome [3] | Potency [7] | max response [9] 1.7% | activity change % (negative = inhibition) [10] 6.22% | activation [11] 5.1% | activation [12] -2.3% | activation [13] 1.12% | Potency [15] | max response [16] -28.2% | max response [17] -7.19% | Potency [18] | max response [20] -9.3%

Cc1ccccc1CO[C@@H]1C[C@@]2(C(C)C)CC[C@]1(C)O2
0.789%: max response [8]
inactive: outcome [3] | Potency [4] | Potency [6] | Potency [7] | max response [9] -22.7% | activation [12] -3.81% | activation [13] 0.466% | max response [14] 5.16% | Potency [15] | max response [16] 1.88% | max response [17] -20.5% | Potency [18]
49.2%: max response [19]

CC(C)=C[C@@H]1[C@@H](C(=O)OCN2C(=O)C3=C(CCCC3)C2=O)C1(C)C
inactive: activation [1] 11.7% | Potency [4] | Potency [7] | max response [9] 18% | activity change % (negative = inhibition) [10] 7.01% | activation [11] 11.9% | activation [13] -1.3% | max response [14] -0.573% | Potency [15] | max response [16] -22.2% | max response [17] -11.5% | Potency [18] | max response [20] 4.94%
-15.3%: max response [8]
